# From the supplement of paper PMC6555819
# How the values were obtained:
# Experiment in all cases: PBM binding z-score (relative to random genomic background probes); higher = stronger binding; sequences stand for … in GC…GCGATTGACAGCGTAGAATGAAGG
# [1] = tested on: RARb homodimer (NR concentration 270 nM)
# Method in brief: (§1)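 Regression normalization was applied to scanned fluorescence from custom Agilent 4×180K protein-binding microarrays. Before scanning, arrays were incubated 1 h with ligand-free nuclear receptor dimers, and binding was detected with antibodies against each partner (one per run). Binding z-scores use the random background probes as reference.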
# [2] = tested on: RARg:RXRa (NR concentration 270 nM, RXRa partner concentration 90 nM)
# Method in brief: as §1
# [3] = tested on: RARg homodimer (NR concentration 270 nM)
# Method in brief: as §1
# [4] = tested on: RXRa DBDmut IVT, anti-RXR (DBD mutation: RXRa K156A/R161A, NR concentration 90 nM)
# Method in brief: as §1
# [5] = tested on: RXRa homodimer (NR concentration 180 nM)
# Method in brief: as §1
# [6] = tested on: THRa:RXRa (NR concentration 90 nM, RXRa partner concentration 90 nM)
# Method in brief: as §1
# [7] = tested on: THRa homodimer (NR concentration 90 nM)
# Method in brief: as §1
# [8] = tested on: VDR homodimer (NR concentration 270 nM)
# Method in brief: as §1
Sequence,PBM binding z-score [1],PBM binding z-score [2],PBM binding z-score [3],PBM binding z-score [4],PBM binding z-score [5],PBM binding z-score [6],PBM binding z-score [7],PBM binding z-score [8]
TAGACTAGGTCATGCGGGCCAGTATAGTGTCGGC,2.66,3.38,4.13,0.0121,2.73,2.84,0.705,0.756
TCATATGGGTAAAGGTGAAAGTCGAACGATATGA,1.36,1.41,0.964,0.352,2.08,1.24,-0.573,-0.341
GATACAGGGTCAGCTAGAGACCAGAGTATGGAAA,2.5,4.48,4.19,0.915,3.99,2.5,0.211,0.881
CGTCCAAGGTCAGCAGGTCAGTGCAAGCGACGTG,4.99,6.35,6.82,2.29,4.74,3.77,2.47,2.18
CGTCCAAGGTCAAGGTCAGGGAAAGAGACTCGAA,5.45,7.09,7.87,3.81,7.17,4.53,3.82,3.37
GCTAGTTGGTCAGTCAAAGGTCACACACCGGTCG,5.2,5.9,4.85,0.537,5.93,3.52,1.59,1.47
CCTTACGGGTCACTGACAGGTTATAGCATTTGGA,3.39,6.19,4.95,1.95,5.59,2.98,0.283,1.03
TCTACCAGGCCAGAGGGTCACTCAAGAGGTACGG,3,3.03,2.46,0.518,2.92,1.93,0.581,0.936
GCATACAGGTAATACAAGGTGAAAGTCCGATTGT,1.04,0.773,0.617,0.25,0.894,4.17,1.16,0.161
GGATCGAGGGCATTCGAGTTGATAGCATGGCGAT,0.818,1.07,1.25,3.06,0.598,3.39,-0.117,3.49
GTACCAAGGAGAATAGGTCGTTGATGAGTAGGCG,0.0836,0.268,0.222,-0.343,0.654,-0.111,-0.986,-0.123
TCGAGTAGGTTAGGCGCATTCAGAATGGCGTCGA,-0.314,-0.45,-0.527,-0.0106,-0.118,-0.415,-0.996,-0.809
ACAATTAGTTGACTTAGGGCAACCGATACGACGC,1.03,0.677,0.936,0.628,0.455,1.37,0.444,0.709
ACAGACAGGCGATGAAGGTAACTCAGGCTATCAT,-0.109,-0.163,0.174,-0.246,-0.0483,0.512,-0.0858,-0.339
AGAACGAGGGCACGCTGAGTTGATTGCAGAGTAG,1.13,1.93,2.38,1.87,1.27,1.86,-0.121,2.17
TAGCCTAGGCCATGCGGGCCAGTATAGTGTCGGC,-0.484,-0.409,-0.0767,-1.68,-0.471,-0.614,-1.02,-1.02
ATATGTAGGTTACATCCGGGTCATGCAGGCTATG,2.93,3.76,2.25,0.707,3.4,4,2.29,1.76
CATACTGGGCCATTCAGAGGTCATTGATCATATG,4.15,4.52,3.48,1.39,3.85,3.21,1.4,3.67
GCTGGTAGGTCAACTGATGGTCAGCTAAAGCTCG,3.79,5.73,5.34,1.57,3.65,2.54,0.0326,0.11
CGTCCAAGGTCAATGCTAGGTCATTGAAAGCATT,4.92,7.82,7,3.83,6,4.65,3.74,4.05
CCTTACGGGTCACAGACAGGTTATAGCATTTGGA,3.16,5.97,4.84,1.77,5.47,3.03,0.316,0.727
GCTAGCAGGCCATTTGTGTCACTCAATGACGGGC,-0.0499,-0.217,0.011,0.131,-0.25,-0.583,-0.967,-0.895
CGTCAAAGTTCAAGGTAACGTATCAGAAAGCAGC,3.97,5.22,6.45,4.52,4.44,3.06,1.44,3.38
CAAACTAGGACAAGAGGTCAAAGTCCGCTTCCCG,4.38,5.63,4.63,2.33,6.3,3.92,1.89,4.42
ATATGTAGGTTATCGAGTCATTCAGTTTGCGCAT,0.699,0.829,0.699,0.829,0.932,0.512,0.232,0.932
TAGCCTAGGTCATTCAGAGGCCAGTATAGAAAGC,3.33,5.8,4.01,1.57,2.87,3.14,0.653,1.14
CGTCCAAGGTCAGAGAGATCAGTGAATGCCGAGT,3.33,4.47,5.03,2.73,3.39,3.31,1.57,1.58
CTCGAAAGGTCGTGCTCAGGTGTGTATACCAAAC,2.72,4.45,3.62,2.5,4.71,3,0.4,0.893
